Screening data from PubChem.
M1 agonist: M1 muscarinic receptor agonists, primary screen, CHO-M1 cells, Fluo-4 calcium, agonist mode; B-score at 10 µM; 3% of 64,000 active; Muscarinic acetylcholine receptor M1; Fluo-4 calcium fluorescence; hits give high values;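 active means fluorescence rise, raw or as B-score row- and column-corrected plate score, outside the 99.7% band of its plate's samples, either direction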
M1 antagonist: antagonists of rat M1 muscarinic receptor; 3.4% of 64,000 active; Muscarinic acetylcholine receptor M1 (Rattus norvegicus), P08482; CHO-M1 cells, Fluo-4 calcium, ACh EC80 antagonist mode; hits give low values; B-score at 10 µM;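 active means calcium fluorescence response, raw or row-and-column corrected B-score, differing from the plate sample mean either way at a set confidence level, mostly lower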
Cav3 T inh: Cav3.2 calcium influx blockers – cell-based, Fluo-4 calcium fluorescence, FDSS, MLSMR library, primary screen; B-score at 10 µM; AID 449739, 2010; Voltage-dependent T-type calcium channel subunit alpha-1H (Homo sapiens), O95180; Cav3.2-expressing cells; hits give low values; 4% of 100,000 active;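 active means single-dose well whose peak fluorescence ratio is a statistical outlier from its plate by either plate-standardised score or position-corrected B-score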
PLAP act: PLAP enzyme activators, biochemical, luminescence, HTS; Alkaline phosphatase, placental type (Homo sapiens), P05187; purified PLAP enzyme, luminescent substrate read-out; hits give high values; activation fold at 20 µM; 1.2% of 96,000 active; AID 696, 2007; in the data active means activation fold above about 2
Numbers without * were called inactive; / = no result given. Compounds with a hit are over-represented: about 7.6% of the library has one in this group of screens.

SMILES | M1 agonist | M1 antagonist | Cav3 T inh | PLAP act
CCOc1ccc(/C(O)=C2\C(=O)C(=O)N(CCOCCO)C2c2ccccc2OC)cc1 (centres undefined) | / | / | 0.567 | 1.1
Cc1nc(SC2CC(=O)N(c3cc(Cl)cc(Cl)c3)C2=O)nc2c1CCCC2 (centres undefined) | / | / | -0.0264 | 1.5
COc1ccc(-c2cc(=O)[nH][nH]2)cc1OC | / | / | 0.558 | 2.2*
CCCCOc1ccc(C(=O)N/C(=C\c2ccc(OC)cc2)C(=O)OCc2ccco2)cc1 | / | / | -8.62* | 1
O=C(Nc1ccccc1)C1=C[C@H](c2coc3ccccc3c2=O)C[C@H](OCCCCO)O1 | / | / | 0.483 | /
CCOC(=O)c1ccccc1NC(=O)c1cn(CC)c2nc(C)ccc2c1=O | 0.964 | -0.327 | / | /
O=C(CSc1ncc(C(F)(F)F)cc1Cl)N1CCN(S(=O)(=O)c2ccccc2)CC1 | 1.63 | -0.309 | -4.06* | 1.6
CCOc1ccccc1Cn1c(=O)oc2ccc(C)cc21 | 0.00355 | -0.0473 | -4.66* | /
CC1=NN(C(=O)c2ccc(C)cc2)C(O)(C(F)(F)OC(F)(F)F)C1 (centres undefined) | / | / | -0.112 | 1.3
CN(CC(=O)Nc1ccc(Cl)cc1)CC(=O)Nc1cc(Cl)ccc1C#N | 1.84 | 1.44 | -3.63 | 2.5*
O=C(CN(C(=O)Cn1nnc(-c2cccs2)n1)c1ccc2c(c1)OCCO2)NCC1CCCO1 (centres undefined) | / | / | -0.0117 | 1.3
CCc1ccc(N2CCCn3c2nc2c3c(=O)n(CCN3CCOCC3)c(=O)n2C)cc1 | 0.376 | -0.341 | / | 1.6
COc1ccc(C(CNC(=O)c2cc3ccccc3cc2OC)N2CCCC2)cc1 (centres undefined) | / | / | / | 1.6
Cc1cccc(/C(N)=N/OC(=O)N2c3ccccc3Sc3ccccc32)c1 | / | / | -4.92* | 1
Cc1cccc(Cn2cc(SCC(=O)Nc3nccs3)c3ccccc32)c1 | / | / | -4.63* | 1
Cn1c(SCC(=O)NC(c2ccccc2)c2ccccc2)nnc1-c1cccs1 | / | / | -0.107 | 1
Cn1c(CSc2ncn[nH]2)nc2ccccc21 | 0.0144 | 0.0354 | 0.751 | 2.8*
CCCC1C2CN(C(C)C)CC=C2C(C#N)=C(N)C1(C#N)C#N (centres undefined) | 8.33* | 0.614 | / | 1.1
Cc1cc(C)cc(NC(=O)Cn2c(=O)oc3cc(S(=O)(=O)N4CC(C)CC(C)C4)ccc32)c1 (centres undefined) | / | / | -4.28* | 1.5
Cc1ccc(C)c(S(=O)(=O)N2CCN(C(=O)Cn3c(C(F)(F)F)nc4ccccc43)CC2)c1 | / | / | -0.00529 | 1
OC(CN(c1ccccc1)c1ccccc1)Cn1cnc2ccccc21 (centres undefined) | 2.27 | 0.536 | -5.01* | 1.6
Cc1ccc(C(=O)OCC(=O)Nc2sc3c(c2C#N)CCCCC3)cc1NC(=O)c1ccco1 | 0.828 | -0.222 | -3.85* | 1.2
CN1CCN(CCCNC(=O)c2cn(C3CCCCC3)c(=O)c3c2c2ccccc2n3C)CC1 | -0.435 | 0.359 | 1.37 | 1.6
CCn1c(SCC(=O)Nc2ccc3c(c2)OCO3)nnc1-c1ccccc1O | 0.637 | 0.0621 | -0.131 | 1.3
O=C(Nc1ccc(Cc2ccncc2)cc1)c1ccc(Cl)c([N+](=O)[O-])c1 | / | / | -8.65* | 0.9
SMILES | M1 agonist | M1 antagonist | Cav3 T inh | PLAP act
CCCn1c(N)nc2ccccc21 | / | / | / | 0.8
COc1ccc2cc(C3(C)NC(=O)N(CC(=O)NCCC4=CCCCC4)C3=O)ccc2c1 (centres undefined) | / | / | -7.37* | 1.2
CO/N=C/c1ccc(N2CCN(C(=O)c3ccc(Cl)cc3Cl)CC2)c([N+](=O)[O-])c1 | / | / | -1.63 | 1.1
CCN(CC)C(=O)N1CCC(NC(=O)c2ccccc2)CC1 | -1.07 | -0.35 | -0.0585 | 1
Cc1cccc(NC(=O)c2ccc(S(=O)(=O)N3CCCCC3)cc2)n1 | -2.61* | -2.45 | -0.0115 | /
COc1ccc(NC(=O)CSc2ncc(-c3ccc(F)cc3)n2Cc2ccco2)cc1 | / | / | 0.082 | /
COC(=O)C1=C(C(=O)OC)[C@@H]2N(C)c3ccc(OC)cc3[C@@]23C[C@@H](C(=O)OC)N(C(=O)COCc2ccccc2)C3=N1 | / | / | -0.0345 | /
CCC(=O)N1CCN(c2nc3ccccc3s2)CC1 | / | / | 0.967 | 1.5
CN(CCOc1ccccc1)c1ccc(S(=O)(=O)N2CCCCC2)cn1 | / | / | -7.6* | 1
CCOc1cccc(C(=O)Nc2ccc(N(CC)CC)cc2)c1 | / | / | / | 0.7
c1ccc(Cn2c(NCc3ccco3)nc3ccccc32)cc1 | -0.383 | -0.781 | -1.89 | 1.4
O=C(NCCOC(=O)C1COc2ccccc2O1)c1cccnc1 (centres undefined) | -0.598 | 0.825 | -0.168 | 0.9
O=C(CSc1nnc(Cc2cccs2)n1Cc1ccco1)Nc1cc(Cl)cc(Cl)c1 | -0.584 | 0.17 | -4.27* | 1
CC(C)COc1ccc(CNC(=S)NCc2ccccc2)cc1 | / | / | -5.63* | 0.8
O=C1CC(NCCC2=CCCCC2)C(=O)N1c1cccc(Cl)c1Cl (centres undefined) | / | / | -3.4* | 1.4
Cc1ccc(SCC(=O)NC(=O)NCc2ccco2)cc1C | / | / | -6.61* | 0.8
Fc1ccc(NCc2nnc(SCc3nnc(-c4ccccc4)o3)n2Cc2ccccc2)cc1 | 2.39 | -0.434 | -8.34* | 1.7
C=CCOC(=O)C1=C[C@H](c2coc3ccccc3c2=O)C[C@H](OCCCCO)O1 | / | / | 1.24 | /
COc1ccc(C2=NO[C@@H]3C(=O)N(c4ccc(C)cc4C)C(=O)[C@H]23)cc1OC | -0.0878 | 0.0519 | 0.0472 | 0.7
CCCC(c1nnnn1Cc1cccs1)N1CCN(c2ccc(OC)cc2)CC1 (centres undefined) | 0.487 | 0.102 | -1.9 | 1.1
S=C(Nc1cccc(Cl)c1)Nc1ccccc1Oc1ccccc1 | / | / | -7.23* | 0.7
COc1cc(NS(=O)(=O)c2ccc(OC)c(C)c2C)c(OC)cc1Cl | 0.0502 | -0.241 | -7.39* | 1.2
CCn1c2ccccc2c2nc3cc(S(=O)(=O)N4CCOCC4)ccc3nc21 | 1.48 | -0.816 | / | 1.4
Cc1cc(C(=O)NCCCN2CC(C)CC(C)C2)n(-c2ccccc2)n1 (centres undefined) | / | / | 0.982 | 1.5
O=C(c1ccco1)N1CCN(c2nc(-c3ccc(F)cc3)cs2)CC1 | / | / | -0.988 | 1
Cc1ccc(C(c2nnnn2CCc2ccccc2)N2CCC(C)CC2)cc1 (centres undefined) | / | / | -7.41* | /
Cc1ccc(-n2nc(C(=O)N/N=C/c3cccc(C(F)(F)F)c3)c3ccccc3c2=O)cc1C | / | / | -0.442 | 0.9
COC(=O)C1=C(Nc2ccc(C)cc2)C=C(C)C(C(=O)OC)C1c1cccc(OC)c1 (centres undefined) | / | / | -3.9* | /
Cc1cc(=O)[nH]c(-n2[nH]c3c(c2=O)CCCC3)n1 | / | / | -0.0391 | 2.6*
